# Source: PubChem (Buhrlage Lab, Dana-Farber Cancer Institute and Novartis Institutes for BioMedical Research (Cambridge, Mass))
# USP28 inh – human USP28 deubiquitinase inhibition; inhibition, % at 25 µM; 47,000 compounds, 3% hits; purified USP28, Ub-rhodamine cleavage fluorescence, 30 min
# USP17 inh – inhibitors of human USP17 deubiquitinase. A8MUK1. purified USP17, Ub-rhodamine cleavage fluorescence, 3 h. inhibition, % at 50 µM. 47,000 compounds, 6.5% hits
# Target sequence (A8MUK1 whole entry, looked up): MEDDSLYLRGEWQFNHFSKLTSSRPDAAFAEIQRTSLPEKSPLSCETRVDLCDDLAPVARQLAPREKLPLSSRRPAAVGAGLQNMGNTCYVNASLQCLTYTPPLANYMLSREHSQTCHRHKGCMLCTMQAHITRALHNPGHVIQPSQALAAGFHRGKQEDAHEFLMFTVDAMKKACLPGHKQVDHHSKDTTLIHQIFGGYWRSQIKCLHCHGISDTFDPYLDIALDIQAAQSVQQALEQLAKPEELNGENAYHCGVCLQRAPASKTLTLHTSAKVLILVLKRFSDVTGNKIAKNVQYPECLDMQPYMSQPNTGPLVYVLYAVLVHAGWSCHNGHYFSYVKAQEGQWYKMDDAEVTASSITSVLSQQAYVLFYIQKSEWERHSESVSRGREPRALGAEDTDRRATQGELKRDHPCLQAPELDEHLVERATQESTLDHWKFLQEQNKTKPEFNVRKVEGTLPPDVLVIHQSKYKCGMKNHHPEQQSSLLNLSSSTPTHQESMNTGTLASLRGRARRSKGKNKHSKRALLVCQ
# USP30 inh – inhibitors of human USP30 deubiquitinase; 47,000 compounds, 5.3% hits; purified USP30, Ub-rhodamine cleavage fluorescence; AID 1645860; inhibition, % at 25 µM; Q70CQ3
# * = called active by the depositor; . = no result shown. The list is not random: actives were taken first. Their share in the collection is about 11%. No stated cut-off is given here; in the data, active means inhibition above about 30%; inactive means the rest.
SMILES,USP28 inh,USP17 inh,USP30 inh
O=C1CCCN1Cc1ncn2c1CN(C(=O)c1cccc(F)c1)CCC2,0,-18,6
COc1ccc(OCC(=O)Nc2nc(-c3ccc(OC)c(OC)c3)ns2)cc1,-12,-14,-32
O=C(c1ccc2ccccc2n1)N1CCc2[nH]ncc2C1,-5,0,-18
Cc1ccc(C)c(CNC(=O)c2cnc(-c3ccccc3)nc2-c2ccncc2)c1,-79,-28,-308
FC(F)(F)c1cnc(N2CCC(c3ncn[nH]3)CC2)c(Cl)c1,43*,0,19
Cc1ccc(C)c(S(=O)(=O)NCCc2c[nH]c3ncccc23)c1,-30,-26,-73
CCc1cccc(Nc2nc3ccncc3n(Cc3ccccc3)c2=O)c1,-18,.,0
Cc1ccc(C(=O)Nc2cnc(N3CCOCC3)nc2)cc1C,40*,-4,5
O=C(O)CCNC(=O)C1CCC(Cn2cnc3ccccc3c2=O)CC1 (stereo not drawn),5,2,14
COc1cccc(-c2nc(C(N)=O)c3[nH]c(=O)n(-c4cccc(Cl)c4)c3n2)c1OC,-17,51*,-110
CCC(C)NC(=O)Cn1cc(-c2nnc(CN3CCC(C)CC3)o2)c2ccccc21 (stereo not drawn),16,7,36*
CCn1c(SCC(=O)N2CCc3ccccc32)nnc1-c1ccc2c(c1)OCCO2,4,58*,74*
O=C(NC1CCN(Cc2ccccc2)CC1)c1ccc(Cn2c(=O)[nH]c3ccccc3c2=O)cc1,0,-6,0
O=C(Nc1ccc(-c2ccno2)cc1)C1CCN(S(=O)(=O)c2cccnc2)CC1,-10,-16,-31
O=C(Cn1cccc1-c1nnc(C2CC2)o1)Nc1cccc(F)c1,-1,32*,-8
O=C(NCc1ccc(Cl)cc1)c1cc2cc(C(F)(F)F)ccc2s1,-1,1,2
Cc1ccc2nc(Cl)c3cc(C(=O)N4CCC(C)CC4)sc3c2c1,-4,6,10
COc1cccc(CC(=O)NC2CCN(c3ccccc3)C2=O)c1 (stereo not drawn),5,9,16
CCS(=O)(=O)N1Cc2ccccc2C2(CCNCC2)C1,12,-10,7
Cn1ncc2c(N3CCOCC3)nc(C(=O)NCc3ccc(F)cc3)nc21,12,7,19
Cc1cccc(C(=O)NCc2noc(-c3ccccc3)n2)c1,14,12,10
Cc1nn(-c2ccccc2)cc1-c1noc(C(=O)NCCCc2ccccc2)n1,18,21,32*
COC(=O)c1ccc(CSc2nc3ccncc3n2C(C)C(=O)OC)cc1 (stereo not drawn),10,0,0
COc1ccc(OCn2ccc(C(=O)Nc3cnn(C)c3C)n2)cc1,1,.,-5
Cc1cc(C)c2nc(N3CCCC(C(=O)NCc4ccccc4C)C3)sc2c1 (stereo not drawn),19,33*,19
SMILES,USP28 inh,USP17 inh,USP30 inh
CCOC(=O)C(Cc1ccccc1)NC(=O)CCc1nnc2ccc(N(CC)CC)nn12 (stereo not drawn),-3,-14,-16
c1ccc2c(N3CCCC3)nnc(-c3nc(C4CC4)no3)c2c1,28,-2,13
Cc1nn(-c2ccccc2)c(Cl)c1C(=O)NCCc1c[nH]c2ccccc12,-7,-9,-38
Cc1cc(NC(=O)CSc2nnc(-c3cccc(Cl)c3)o2)no1,3,49*,13
COc1ccc(C(=O)c2ccccc2)c(OCC(=O)Nc2cccc(C#N)c2)c1,0,18,23
Cc1cc(-c2cnc(NCCCN3CCOCC3)nc2-c2ccco2)on1,-16,-10,-66
O=C(COc1nsnc1N1CCOCC1)Nc1ccccc1F,6,16,11
COc1c(C)c(OC(=O)c2c(C)c(C)c(OC(=O)c3c(C)c(C)c(O)c(C)c3O)c(C)c2OC)c(C)c(C)c1C(=O)O,70*,51*,54*
CC1CCN(c2ccc(N3CCC(C(=O)NC4CCCCC4)CC3)nn2)CC1,-6,-8,-26
Cc1nccc(-c2ccc3c(c2)OCO3)n1,1,5,-63
NS(=O)(=O)c1ccc(CNS(=O)(=O)c2ccc(-c3ccccn3)s2)cc1,24,.,60*
CC1=C(C(=O)Nc2ccccc2C)C(c2ccc(OCc3ccccc3F)cc2)n2ncnc2N1 (stereo not drawn),5,62*,19
O=C(Nc1ccc2cn[nH]c2c1)C1CN(C(=O)c2ccc3c(c2)OCO3)C1,-1,3,-5
Cc1cccc(N2CCN(C(=O)Cn3c(=O)[nH]c4ccccc4c3=O)CC2)c1C,5,0,13
O=C(NCCS(=O)(=O)N1CCN(c2ncccn2)CC1)c1ccc(F)cc1,-9,-2,1
O=C(O)c1ccccc1C(=O)Nc1ccc(SC(C(=O)Nc2ccccc2)c2ccccc2)cc1 (stereo not drawn),19,63*,13
COc1ccc(Cl)cc1NC(=O)c1cc(-c2ccccn2)n[nH]1,-11,61*,-34
c1ccc(Cn2cc(-c3noc(-c4cccnc4)n3)nn2)cc1,-3,7,17
Cc1cc(-c2cnc(N3CCCC3)nc2C2CCN(c3nccc(C)n3)CC2)on1,1,8,-2
c1ccc(-c2cc3nc(NCc4ccncc4)ccn3n2)cc1,1,-16,4
CC1CCN(S(=O)(=O)c2cccn(CC(=O)N(C)c3ccccc3)c2=O)CC1,-2,-3,-15
Cc1ccccc1CC(=O)Nc1ccc2c(c1)CCC(=O)N2CC(C)C,-12,-9,-6
CCn1c(=O)c(CCC(=O)NCc2ccccc2F)nc2c(C)nn(-c3ccccc3)c21,-10,-19,-31
CS(=O)(=O)Nc1cc(C(F)(F)F)ccc1N1CCOCC1,9,9,21
CCN1C(=O)COc2cc(-c3noc(C(=O)NCc4ccccc4)n3)ccc21,8,17,15
SMILES,USP28 inh,USP17 inh,USP30 inh
Cc1ccc(NC(=O)c2ccccc2)c(=O)n1CC(=O)N1CCCC1,-3,1,-5
O=C(COc1cccc(N2CCCC2=O)c1)NCc1ccc2c(c1)OCO2,7,4,4
O=C(Nc1ccc(S(=O)(=O)N2CCCC2)cc1)c1ccc(N2CCCC2=O)cc1,28,-5,16
O=C(Nc1ccc(CN2CCOCC2)cc1)c1cccc(Br)c1,38*,-4,5
COc1ccc(NC(=O)C2CC2)cc1NS(=O)(=O)c1ccc(F)cc1,18,6,-3
COc1ccccc1CN1C[C@H]2N(C)C(=O)c3ccccc3C(=O)[C@@]2(C)C1,-8,-4,10
CCC(C)[C@H](NC(=O)N1CCn2c1nc1ccccc12)C(=O)NCCc1ccccc1 (stereo partly drawn),25,35*,30*
Cc1ccc(C2CC(=O)C3=C(C2)Nc2ccccc2N(C(=O)c2ccccc2)C3c2ccccc2)cc1 (stereo not drawn),23,26,43*
O=C(Cn1cnc2cc([N+](=O)[O-])ccc2c1=O)NCc1ccc2c(c1)OCO2,15,18,-11
COc1cc(C(=O)NC(C)c2ccc3c(c2)OCCO3)cc(OC)c1OC (stereo not drawn),-2,-13,8
NS(=O)(=O)c1ccc(NC(=O)c2ccc3ncsc3c2)cc1,15,17,3
